# Sampled rows, rich in hits. Any-hit rate of the full collection: about 11%.
# HEK cytotox – cytotoxic compounds in HEK 293 cells | HEK 293 viability, ATP luminescence (CellTiter-Glo), 48-72 h | Potency, µM (doses to about 115 µM), inactives show at the highest dose activity change, negative = cytotoxicity, actives largely listed as inhibitors | hit rate 6.6% among 94,000 | AID 1345083; further: nearly all actives have a fitted effect of over 60% in size
#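 qHTS cytotoxicity; HEK 293, 250 cells/well; compound pinned; 48 or 72 hr, 37 degree Celsius, 5% CO2, 95% humidity; CellTiter-Glo, 10 min RT; luminescence (ATP).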
# hNpr1 antagonist – human Npr1 receptor antagonism; P16066; HEK293 hNpr1 GloSensor cGMP, ANP-stimulated luminescence; Potency, µM (highest dose often 46.3 µM), without a hit: at the top dose activity change, negative = inhibition, actives largely listed as inhibitors; hit rate 1.6% among 76,000; calls by dose curve; further: nearly all actives have a fitted effect of over 60% in size
#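 Compound pre-incubated 30 min at room temperature on GloSensor-loaded HEK293 cells stably carrying hNpr1 and the pGS-40F cGMP biosensor. Stimulation uses hNppA at 0.1 nM final; luminescence is taken at baseline and 20 min post-agonist.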
# Luciferase inh – Photinus pyralis luciferase inhibition. hit rate 2.5% among 76,000. purified P. pyralis luciferase, luminescence, biochemical. Potency, µM (top dose mostly 115 µM), most hits filed as inhibitors; further: nearly all actives have a fitted effect of over 65% in size
# Target sequence (P08659 whole entry, looked up): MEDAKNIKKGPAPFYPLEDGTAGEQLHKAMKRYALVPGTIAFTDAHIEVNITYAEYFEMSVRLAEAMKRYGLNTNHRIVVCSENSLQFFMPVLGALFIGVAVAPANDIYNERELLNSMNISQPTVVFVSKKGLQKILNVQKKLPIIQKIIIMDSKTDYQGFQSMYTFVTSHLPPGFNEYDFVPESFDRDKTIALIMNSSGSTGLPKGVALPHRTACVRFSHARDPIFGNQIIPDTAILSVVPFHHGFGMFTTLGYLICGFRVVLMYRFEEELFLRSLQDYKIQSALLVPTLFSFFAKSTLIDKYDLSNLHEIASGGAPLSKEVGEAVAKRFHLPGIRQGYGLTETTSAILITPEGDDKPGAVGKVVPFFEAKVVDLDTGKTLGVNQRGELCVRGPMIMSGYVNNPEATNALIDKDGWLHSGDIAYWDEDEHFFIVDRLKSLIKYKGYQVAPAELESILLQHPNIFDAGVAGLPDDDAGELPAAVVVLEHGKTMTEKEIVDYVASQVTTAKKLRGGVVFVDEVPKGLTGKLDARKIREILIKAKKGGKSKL
#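 Purified 10nM P. pyralis luciferase with 10uM D-luciferin and 10uM ATP in 50mM Tris acetate pH 7.5, 10mM Mg acetate, 0.01% Tween-20, 0.05% BSA. qHTS titration; luminescence read by CCD imager.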
# NIH3T3 tox – cytotoxic compounds in NIH 3T3 cells; AID 1345082; hit rate 4.3% among 94,000; NIH 3T3 viability, CellTiter-Glo ATP luminescence, 48-72 h; Potency, µM (highest dose often 96.7 µM), without a hit: at the top dose activity change, negative = cytotoxicity, usual class: inhibitors; further: nearly all actives have a fitted effect of over 55% in size
#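 First NIH 3T3 cells are plated at 400 cells/well; next compound is pinned in; then plates incubate 48 or 72 hr at 37 °C; finally CellTiter-Glo is added and luminescence read after 10 min.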
# * hit, by the source's call; i = inactive; ? = inconclusive; . = no result shown; [ ] = remark or other dose. Unless noted, the call rests on the fitted dose curve; in most records, active means well fitted curve in the direction sought with a large enough effect; inconclusive means small, poorly fitted or top-dose-only effect, or another doubt; inactive means no such curve, though single readings can be large; an effect the other way counts as inactive or inconclusive. On the % scale 0 is the no-effect control and ±100 the full control effect; potency means the concentration at half of the fitted maximal effect.
SMILES,HEK cytotox,hNpr1 antagonist,Luciferase inh,NIH3T3 tox
O=C(Cc1c[nH]c2ncc(-c3cccnc3)cc12)NC1CCC1,?,10%[70.6 µM],i,28µM*
O=c1c2c(n(CCOc3ccccc3)n1-c1ccccc1)CN(Cc1ccc3c(c1)CCO3)CC2,?,-17%,i,?
CCOc1ccccc1NC(=O)N1CCCC(c2noc(COc3ccccc3)n2)C1 (centres undefined),?,-14%,i,?
O=C(Nc1cccc(-c2ccc(F)cc2)c1)C1CCCN(C(=O)c2cccnc2)C1 (centres undefined),?,-15%,i,?
CCN1CCN(C(=O)c2nc3sccn3c2-c2cccnc2)CC1,2%[172 µM],.,.,-17%[138 µM]
CCC1=Nc2cc(C(=O)NCCC(C)C)ccc2Sc2ccc(Br)cc21,?,-1%,i,?
O=C1NCCOCCCN(C(=O)Nc2ccc3c(c2)OCCO3)[C@H]2CCCC[C@@H]12,3%,-18%,32µM*,2%
Cc1ccc2[nH]c(=O)c(CCC(=O)N3CCCCC3)cc2c1,19%,3%,40µM*,i
CC1=NS(=O)(=O)N(C)C=C1C(=O)OCc1noc(-c2ccccc2Cl)n1,?,11µM*,?,?
O=C(c1ccc2ccccc2c1)N1C[C@@H]2C[C@H](C1)c1ccc(NS(=O)(=O)Cc3ccccc3)c(=O)n1C2,?,3%,i,79µM*
Cc1ccc(NC(=O)N2C[C@H](c3nc(-c4cccnc4)no3)[C@@H](C)C2)cc1,?,2%,?,-14%
O=C(c1cc(-c2cccc(C(F)(F)F)c2)c2cccn2n1)N1CCCC1,45µM*,.,.,?
Cc1noc([C@H]2CCN(C(=O)CC3CCCC3)C[C@H]2NC(=O)C2CC2)n1,-27%,.,.,-16%
CCS(=O)(=O)Nc1ccc(C2(C(=O)NC(C)c3ccccc3)CCCCC2)cc1 (centres undefined),?,-3%,i,-27%
COc1ccc(-c2noc([C@@H]3C[C@H](NCc4cccc(C#N)c4)CN3C)n2)cc1,?,-28%[70.6 µM],40µM*,?
CN(C)c1cccc(C(=O)N2CCC3(CC2)N=C(c2ccccc2)NO3)c1,-30%,-2%,?,-11%
COCCn1cnc2ccc(-c3ccc4c(ccn4C)c3)nc2c1=O,?,-7%[70.6 µM],?,45µM*
COCCCn1c(=O)c(C(=O)N2CCN(C(=O)N(C)C)CC2)nc2cccnc21,2%,.,.,1%
CN(Cc1ncc[nH]1)c1ccc(-c2nc(CCCc3ccccc3)no2)cn1,45µM*,?,?,?
COCCCNC(=O)c1cccc(-c2ccc(OC)nn2)c1,-4%[172 µM],.,.,-15%[138 µM]
Fc1ccc(CN2CCNc3cnc(-c4ccccc4)cc3C2)cc1F,?,-2%[70.6 µM],i,79µM*
COCCN1C(=O)c2ccccc2C(C(=O)Nc2nc3ccccc3s2)C12CCCCC2 (centres undefined),?,-16%,?,45µM*
CCCNCc1ccc(-c2ccccc2)o1,-6%,-1%,i,i
CN(C)CCNC(=O)c1nc2nc(-c3ccccc3)c(-c3ccc(Cl)cc3)cc2n1C,40µM*,-4%[70.6 µM],i,25µM*
CCC(C)NC(=O)C1CCCN(Cc2cccc(-c3ccsc3)c2)C1 (centres undefined),45µM*,.,.,?
SMILES,HEK cytotox,hNpr1 antagonist,Luciferase inh,NIH3T3 tox
COCCOC(=O)C1=C(C)N=C2SC=C(CC(=O)N3CCCC3)N2C1c1cccc(F)c1 (centres undefined),?,-15%,i,-14%
Cc1cccc(CN2CCCC(O)(CNCc3ncccc3C)C2=O)c1 (centres undefined),?,-7%,i,14µM*
FC(F)(F)c1ccc(CN2CCNc3cc(Nc4cccnc4)ncc3C2)cc1,32µM*,?,i,?
CN(C)C(=O)C(C)(C)Oc1nn(Cc2cccc(Cl)c2)c2ccccc12,79µM*,-10%[70.6 µM],i,?
CC(=O)N[C@H]1C[C@@H](c2nc(-c3ccc4c(c3)OCO4)no2)N(C)C1,-14%[172 µM],1%[70.6 µM],i,-23%[174 µM]
O=C(c1ccccc1)N1CCCN(c2cc(-c3ccc(Cl)cc3)[nH]n2)CC1,?,-18%,i,?
Cc1nn(-c2ccccc2[N+](=O)[O-])c(C)c1[C@@H]1C=C[C@@H](NC(=O)Nc2cccc(C#N)c2)C1,40µM*,?,?,?
Cn1cccc1CN1CCC2(C1)C(=O)N(c1ccccc1)c1ccccc12 (centres undefined),?,.,.,-29%
CN1CCN(c2ccc3ncc(Nc4cccc(C(F)(F)F)c4)n3n2)CC1,100µM*,-26%[70.6 µM],i,?
O=C(NCc1ccccc1)C1CCCN(Cc2cccc(-c3cccs3)c2)C1 (centres undefined),?,.,.,32µM*
COc1ccc(C(=O)NC[C@@H]2CC[C@H]3C[C@@H]2C3(C)C)cc1,100µM*,?,i,?
CC(C)c1ccc(CN2CC(CN[S+](=O)([O-])c3ccccc3)C3(C2)CN(c2ccccc2)C3)cc1 (centres undefined),?,-4%,i,40µM*
O=C(Nc1cnc(-c2ccc(Cl)cc2)nc1)c1ccccc1F,-9%,-23%,0.79µM*,2%
COc1ccccc1NC(=O)Cn1c(C)ccc(NS(=O)(=O)c2ccccc2)c1=O,2%,2%,i,i
CS(=O)(=O)N1CCC(OCc2noc(C3CCCO3)n2)CC1 (centres undefined),-6%,.,.,-8%
COCCc1noc(-c2nc(-c3ccc(OC)cc3)no2)n1,?,-17%,?,-11%
Cc1ccc(CNC(=O)c2cc3c(N(C)Cc4ccccc4)nc(C)cn3n2)cc1,?,7%,i,?
COc1ccc(C2(C(=O)N3CCCN(c4cc(-c5ccc(C)c(C)c5)[nH]n4)CC3)CC2)cc1,25µM*,?,i,32µM*
Cc1nc2cnccn2c1C(=O)NCc1cccs1,2%[172 µM],.,.,-22%[138 µM]
O=C(CC1=C2CCCCC2NC1=O)NCC1CCN(Cc2cccc(F)c2)CC1 (centres undefined),-10%,-3%,i,-7%
